Data on eight compounds can be found in ChEMBL document CHEMBL3988442, “University of Dundee, Small-Polar-MMV Screening Library” (2021).

For some of these results: Measured potencies and affinities stand elsewhere.

Holding throughout (parameters): scale not given: direction of the effect not stated beside the values
The target of assay [1] is Protein translocase subunit SecA (Escherichia coli (strain K12)) (UniProt P10408). Nature of the assay: Assay to Identify E. coli SecA ATPase Inhibitors. In kind it is functional. Conditions: 30 µM.
The target of assay [2] is T1, Ubiquitin-activating enzyme e1, putative (Leishmania donovani (strain BPK282A1)) (UniProt E9BSI1).
T1 sequence (whole entry): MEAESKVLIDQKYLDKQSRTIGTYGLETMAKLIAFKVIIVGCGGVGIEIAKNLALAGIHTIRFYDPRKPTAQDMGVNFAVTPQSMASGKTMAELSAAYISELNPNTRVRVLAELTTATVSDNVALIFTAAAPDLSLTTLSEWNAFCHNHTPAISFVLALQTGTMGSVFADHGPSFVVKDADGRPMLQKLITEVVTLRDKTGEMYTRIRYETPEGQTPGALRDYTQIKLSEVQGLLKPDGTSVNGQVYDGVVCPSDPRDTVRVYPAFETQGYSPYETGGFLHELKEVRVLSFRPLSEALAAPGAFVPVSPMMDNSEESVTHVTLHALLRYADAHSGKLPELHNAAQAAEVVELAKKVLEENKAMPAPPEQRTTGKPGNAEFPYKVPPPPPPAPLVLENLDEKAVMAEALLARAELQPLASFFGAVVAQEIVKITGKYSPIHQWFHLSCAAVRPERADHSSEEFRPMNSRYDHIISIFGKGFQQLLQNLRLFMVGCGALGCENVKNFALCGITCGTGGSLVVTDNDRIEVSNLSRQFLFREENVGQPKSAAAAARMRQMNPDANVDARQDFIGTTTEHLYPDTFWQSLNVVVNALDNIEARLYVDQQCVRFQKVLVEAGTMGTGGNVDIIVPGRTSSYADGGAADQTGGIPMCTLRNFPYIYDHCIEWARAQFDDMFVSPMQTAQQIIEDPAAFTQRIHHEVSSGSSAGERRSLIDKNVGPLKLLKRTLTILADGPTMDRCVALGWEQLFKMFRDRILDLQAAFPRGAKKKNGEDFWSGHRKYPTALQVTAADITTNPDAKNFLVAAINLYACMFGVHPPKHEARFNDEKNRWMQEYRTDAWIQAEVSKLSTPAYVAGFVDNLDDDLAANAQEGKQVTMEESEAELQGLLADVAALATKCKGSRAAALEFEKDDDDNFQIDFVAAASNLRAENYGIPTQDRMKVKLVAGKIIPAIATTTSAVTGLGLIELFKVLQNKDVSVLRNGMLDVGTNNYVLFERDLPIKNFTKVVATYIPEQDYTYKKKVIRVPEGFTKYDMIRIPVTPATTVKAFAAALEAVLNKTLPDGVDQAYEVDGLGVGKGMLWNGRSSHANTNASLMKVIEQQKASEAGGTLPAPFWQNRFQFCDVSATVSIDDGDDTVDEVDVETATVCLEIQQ
Nature of the assay: Leishmania donovani Ubiquitin Activating Enzyme (LdE1). In kind it is functional. Conditions: 30 µM.

Assay [3] has as its target AMP-activated protein kinase, AMPK (Homo sapiens) (UniProt P54646+O43741+P54619+Q9UGJ0+Q9Y478+Q13131+Q9UGI9). In words: AMP-dependent Kinase enzyme assay. An in vitro enzyme assay that detects ADP turnover that is directly proportional to AMPK activity. This uses naive AMPK that is activated during the assay with MK-8722. The conditions noted are these: 30 µM. In kind it is functional.

For assay [4], the target named is Sialic acid-binding Ig-like lectin 9 (Homo sapiens) (UniProt Q9Y336). Nature of the assay: Hs-Siglec9 ALPHAscreen SOP 20170721. The conditions noted are these: 10 µM.
In assay [5] the test system is Trypanosoma cruzi. In words: Trypanosoma cruzi phosphomannomutase and mannose-1-phosphate guanylyltransferase assay. The class given is functional. The conditions noted are these: 10 µM.
Assay [6] concerns the target T2, Arginase-2, mitochondrial (Homo sapiens) (UniProt P78540).
T2 sequence (whole entry): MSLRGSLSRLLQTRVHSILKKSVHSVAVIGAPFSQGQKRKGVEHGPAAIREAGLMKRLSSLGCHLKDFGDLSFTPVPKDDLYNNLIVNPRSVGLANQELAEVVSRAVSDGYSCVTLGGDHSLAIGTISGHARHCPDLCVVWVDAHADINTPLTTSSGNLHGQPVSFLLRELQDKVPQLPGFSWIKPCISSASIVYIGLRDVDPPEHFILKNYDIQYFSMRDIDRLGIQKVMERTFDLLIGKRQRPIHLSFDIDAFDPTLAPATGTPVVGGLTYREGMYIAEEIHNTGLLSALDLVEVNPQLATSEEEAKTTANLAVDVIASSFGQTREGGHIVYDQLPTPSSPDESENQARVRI
In words: in vitro enzyme assay to detect the production of urea directly proportional to the activity of Arginase II. Further: in the data most compounds retested in dose-response had high values. The class given is functional. The conditions noted are these: 33.3 µM.

Assay [7] has as its target T3, Proteasome subunit beta (Trypanosoma cruzi) (UniProt O96673).
T3 sequence (whole entry): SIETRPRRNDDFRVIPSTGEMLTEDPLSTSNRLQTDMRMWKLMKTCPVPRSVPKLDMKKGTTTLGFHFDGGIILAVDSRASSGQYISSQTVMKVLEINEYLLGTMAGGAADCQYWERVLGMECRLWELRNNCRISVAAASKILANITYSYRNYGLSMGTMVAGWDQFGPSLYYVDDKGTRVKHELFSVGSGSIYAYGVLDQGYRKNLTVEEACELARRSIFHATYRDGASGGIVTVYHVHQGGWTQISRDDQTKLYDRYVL
In words: Trypanosoma cruzi proteasome chymotrypsin-like activity (TcProtChymo) assay. Further: in the data most compounds retested in dose-response had high values. The class given is functional. The conditions noted are these: 9.37 µM.

For assay [8], the species on record is Homo sapiens. Nature of the assay: To identify inhibition of the IFN signalling (Jak-Stat) pathway via expression of an eGFP reporter gene under the control of an IFN-stimulated response element (ISRE) containing MxA promoter. In kind it is functional. The conditions noted are these: 30 µM. On the technique in general: Reporter assays use an easily measured gene product as a stand-in for the process of interest.

Assay [9] has as its target T4, Tyrosyl-tRNA synthetase, putative (Trypanosoma cruzi (strain CL Brener)) (UniProt Q4DSP6).
T4 sequence (whole entry): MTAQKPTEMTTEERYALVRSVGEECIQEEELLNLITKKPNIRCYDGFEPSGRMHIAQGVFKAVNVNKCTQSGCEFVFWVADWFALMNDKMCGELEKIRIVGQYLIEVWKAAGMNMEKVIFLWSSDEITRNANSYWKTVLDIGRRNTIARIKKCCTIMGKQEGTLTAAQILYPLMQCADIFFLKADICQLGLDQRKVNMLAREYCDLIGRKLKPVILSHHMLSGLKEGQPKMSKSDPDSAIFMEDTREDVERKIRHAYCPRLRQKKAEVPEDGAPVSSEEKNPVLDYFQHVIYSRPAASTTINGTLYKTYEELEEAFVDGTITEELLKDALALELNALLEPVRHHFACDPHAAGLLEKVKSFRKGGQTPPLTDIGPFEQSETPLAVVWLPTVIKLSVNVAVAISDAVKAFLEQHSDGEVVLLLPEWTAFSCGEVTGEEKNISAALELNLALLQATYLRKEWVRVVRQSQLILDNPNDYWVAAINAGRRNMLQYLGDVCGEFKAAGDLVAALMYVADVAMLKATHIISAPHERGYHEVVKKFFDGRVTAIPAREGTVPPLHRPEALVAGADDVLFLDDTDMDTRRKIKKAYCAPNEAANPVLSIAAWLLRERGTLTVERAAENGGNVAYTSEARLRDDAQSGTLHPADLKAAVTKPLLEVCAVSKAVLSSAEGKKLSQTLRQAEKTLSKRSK
In words: Trypanosoma cruzi tyrosyl tRNA synthetase (TcYRS) _High Tyrosine SOP. Further: in the data most compounds retested in dose-response had high values. The class given is functional. The conditions noted are these: 30 µM.

The target of assay [10] is T4, Tyrosyl-tRNA synthetase, putative (Trypanosoma cruzi (strain CL Brener)). Nature of the assay: Trypanosoma cruzi tyrosyl tRNA synthetase (TcYRS) SOP. Conditions: 30 µM. In kind it is functional.
Assay [11] addresses Chromo domain-containing protein 1 (Saccharomyces cerevisiae (strain ATCC 204508 / S288c) (Baker's yeast)) (UniProt P32657). Nature of the assay: ScCHD-1 Enzyme Inhibition Assay. Further: in the data most compounds retested in dose-response had high values. In kind it is functional. The conditions noted are these: 30 µM.

Protein translocase subunit SecA (Escherichia coli (strain K12)), sequence (P10408 whole entry): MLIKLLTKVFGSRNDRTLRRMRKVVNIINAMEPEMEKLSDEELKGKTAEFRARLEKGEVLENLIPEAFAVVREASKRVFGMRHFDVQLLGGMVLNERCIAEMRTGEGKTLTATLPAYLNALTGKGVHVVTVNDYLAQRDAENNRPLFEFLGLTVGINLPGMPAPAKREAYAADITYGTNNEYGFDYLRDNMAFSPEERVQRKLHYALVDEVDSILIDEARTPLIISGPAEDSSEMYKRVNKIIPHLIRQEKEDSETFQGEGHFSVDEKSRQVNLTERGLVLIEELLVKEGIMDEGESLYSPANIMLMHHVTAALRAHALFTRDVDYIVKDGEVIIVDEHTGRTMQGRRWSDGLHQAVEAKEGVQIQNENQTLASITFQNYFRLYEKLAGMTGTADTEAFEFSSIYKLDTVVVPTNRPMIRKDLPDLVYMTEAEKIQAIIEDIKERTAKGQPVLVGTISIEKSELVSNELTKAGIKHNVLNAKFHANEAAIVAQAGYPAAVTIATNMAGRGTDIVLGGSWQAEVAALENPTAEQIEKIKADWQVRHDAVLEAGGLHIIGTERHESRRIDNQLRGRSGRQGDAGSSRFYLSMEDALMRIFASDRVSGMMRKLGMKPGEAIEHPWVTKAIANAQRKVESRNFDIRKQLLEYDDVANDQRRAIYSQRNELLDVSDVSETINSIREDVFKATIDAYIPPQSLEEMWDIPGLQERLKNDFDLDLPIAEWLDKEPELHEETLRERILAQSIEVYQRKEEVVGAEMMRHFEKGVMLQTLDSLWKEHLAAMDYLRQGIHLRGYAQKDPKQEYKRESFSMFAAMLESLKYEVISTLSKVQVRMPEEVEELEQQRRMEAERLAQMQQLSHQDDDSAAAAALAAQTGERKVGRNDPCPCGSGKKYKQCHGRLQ
Chromo domain-containing protein 1 (Saccharomyces cerevisiae (strain ATCC 204508 / S288c) (Baker's yeast)), sequence (P32657 whole entry, the tested form may be a part): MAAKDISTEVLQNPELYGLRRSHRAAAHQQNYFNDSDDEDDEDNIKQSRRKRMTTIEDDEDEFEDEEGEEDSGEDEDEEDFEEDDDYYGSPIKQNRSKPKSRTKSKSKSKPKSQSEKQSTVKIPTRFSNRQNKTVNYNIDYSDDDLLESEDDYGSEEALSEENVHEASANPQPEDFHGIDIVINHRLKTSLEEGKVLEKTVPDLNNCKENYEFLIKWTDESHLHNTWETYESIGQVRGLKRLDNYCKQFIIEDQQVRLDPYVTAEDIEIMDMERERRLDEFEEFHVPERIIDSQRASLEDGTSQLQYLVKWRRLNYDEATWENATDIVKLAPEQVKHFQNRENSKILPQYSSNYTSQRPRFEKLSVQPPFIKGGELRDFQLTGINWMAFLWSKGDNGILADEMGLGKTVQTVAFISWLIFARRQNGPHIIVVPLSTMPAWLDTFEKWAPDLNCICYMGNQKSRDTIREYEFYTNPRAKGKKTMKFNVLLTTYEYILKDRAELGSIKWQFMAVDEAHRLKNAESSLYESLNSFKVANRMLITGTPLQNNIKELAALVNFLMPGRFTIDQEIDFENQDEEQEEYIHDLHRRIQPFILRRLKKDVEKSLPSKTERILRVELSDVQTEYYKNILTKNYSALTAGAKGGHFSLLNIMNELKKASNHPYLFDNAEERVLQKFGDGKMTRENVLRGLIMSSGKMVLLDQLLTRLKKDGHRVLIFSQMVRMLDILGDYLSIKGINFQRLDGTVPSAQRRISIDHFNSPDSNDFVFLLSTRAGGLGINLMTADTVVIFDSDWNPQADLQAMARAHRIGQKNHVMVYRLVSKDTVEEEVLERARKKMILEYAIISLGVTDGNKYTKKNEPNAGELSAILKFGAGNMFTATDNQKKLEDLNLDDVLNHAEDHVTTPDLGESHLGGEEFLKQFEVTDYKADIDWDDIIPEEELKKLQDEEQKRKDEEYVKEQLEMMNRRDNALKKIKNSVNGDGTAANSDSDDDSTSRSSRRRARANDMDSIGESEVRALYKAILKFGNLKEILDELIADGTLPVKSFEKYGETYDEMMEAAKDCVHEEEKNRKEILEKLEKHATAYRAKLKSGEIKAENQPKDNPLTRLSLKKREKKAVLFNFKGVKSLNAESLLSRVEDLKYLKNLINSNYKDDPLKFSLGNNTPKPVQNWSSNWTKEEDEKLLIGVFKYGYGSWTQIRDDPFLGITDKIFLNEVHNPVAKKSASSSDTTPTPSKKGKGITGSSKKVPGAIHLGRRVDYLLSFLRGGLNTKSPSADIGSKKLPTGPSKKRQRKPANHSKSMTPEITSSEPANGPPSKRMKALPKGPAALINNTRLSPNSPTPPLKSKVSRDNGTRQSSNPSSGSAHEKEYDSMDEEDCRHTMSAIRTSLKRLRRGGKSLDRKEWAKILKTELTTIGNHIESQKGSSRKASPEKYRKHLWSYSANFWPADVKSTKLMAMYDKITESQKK
Sialic acid-binding Ig-like lectin 9 (Homo sapiens), sequence (Q9Y336 whole entry): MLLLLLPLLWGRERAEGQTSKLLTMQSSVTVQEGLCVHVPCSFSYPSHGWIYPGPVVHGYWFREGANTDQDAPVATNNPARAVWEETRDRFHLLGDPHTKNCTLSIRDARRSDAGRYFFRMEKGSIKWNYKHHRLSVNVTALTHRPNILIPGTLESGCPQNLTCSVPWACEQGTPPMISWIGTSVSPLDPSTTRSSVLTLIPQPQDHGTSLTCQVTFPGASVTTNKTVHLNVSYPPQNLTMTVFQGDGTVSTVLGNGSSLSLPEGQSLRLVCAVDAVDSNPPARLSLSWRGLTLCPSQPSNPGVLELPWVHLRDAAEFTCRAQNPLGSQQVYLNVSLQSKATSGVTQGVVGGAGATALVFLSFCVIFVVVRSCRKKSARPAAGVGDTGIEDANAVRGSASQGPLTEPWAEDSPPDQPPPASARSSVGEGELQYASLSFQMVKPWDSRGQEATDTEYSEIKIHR

Turning to `Cc1nccn1CC1CCCN1S(=O)(=O)Cc1ccccc1` (stereo not drawn), the Percent Effect in [1] was -4.51%; in assay [2] it was 5.06%; in [3], 2.14%; in assay [4] it was 4.66%; in assay [5] it was 3.49%; in assay [6] it was 1.9%. For the same compound, the Percent Effect in [7] was -0.573%; in [8] it was -9.27%; in assay [9], 2.46%; in assay [10] it was 3.8%; in [11] it was -0.456%.
Consider `Cc1csc(CNC(=O)N(C)Cc2cnn(C)c2)n1`, for which the Percent Effect in assay [1] is -2.05%; in assay [2], 21.6%; in [3], -6.61%; in assay [4] it was 2.62%; in [5], 4.18%; in assay [6], -4.25%. Moreover, the Percent Effect in [7] is 16.5%; in assay [8] it was 12.9%; in assay [9], 5.94%; in assay [10], 23.2%; in assay [11], -4.86%.
Turning to `Cc1cc(N2CCC(N(C)C(=O)Nc3ccccc3)CC2)nc(C)n1`, the Percent Effect in assay [1] is -4.81%; in assay [2], 8.22%; in assay [3], 12.3%; in assay [4], -3.15%; in [5], -1.18%; in assay [6] it was 6.36%. Also, the Percent Effect was 12.8% in assay [7]; 6.79% in [8]; 4.3% in assay [9]; 10% in assay [10]; -2.89% in [11].
For `Cc1ccc(C(=O)N2CCC(Oc3ccc(F)cc3F)CC2)c(=O)[nH]1`, the Percent Effect in assay [1] was -4.74%; in assay [2], 5.26%; in [3], 3.18%; in assay [4] it was -2.22%; in assay [5], -7.52%; in assay [6] it was 1.53%. Besides, the Percent Effect was 8.69% in [7]; 43.4% in assay [8]; 0.49% in assay [9]; 4.88% in assay [10]; -4.43% in assay [11].
On to `c1cnn(-c2ccc(CN3CCOC(Cn4cncn4)C3)cc2)c1` (stereo not drawn), for which the Percent Effect in assay [1] was -2.23%; in [2], 12.7%; in assay [3] it was 0.7%; in assay [4] it was 6.36%; in assay [5], 2.74%; in assay [6] it was 1.52%. The Percent Effect was -2.21% in assay [7]; -11.6% in assay [8]; 7.39% in [9]; 13.9% in assay [10]; -8.36% in assay [11].
For `CC(C)OCc1ccc(CNC(=O)CC(F)(F)F)cc1`, the Percent Effect in [1] was -5.75%; in assay [2] it was 21.1%; in [3], -5.14%; in assay [4], -0.714%; in assay [5] it was 3.83%; in assay [6], 0.719%. The Percent Effect in assay [7] was 3.98%; in assay [8], 6.56%; in [9], 8.37%; in [10] it was 23.5%; in [11] it was -9.86%.
Consider `O=C(CCc1ccc(=O)[nH]n1)N1CCCC(COc2ccc(F)cc2)C1` (stereo not drawn), for which the Percent Effect in assay [1] was -2.1%; in [2] it was 1.39%; in assay [3], -1.82%; in assay [4], -3.84%; in assay [5], 1.85%; in assay [6], 2.65%. The Percent Effect was 16.3% in [7]; 5.9% in [8]; 6.32% in assay [9]; 12.8% in assay [10]; -1.89% in assay [11].
`Cc1occc1C(=O)N1CCC2(CC1)NC(=O)CC2c1cnn(C)c1` (stereo not drawn): the Percent Effect is -3.16% in assay [1]; 10.8% in [2]; -0.0675% in [3]; -1.75% in [4]; 1.86% in assay [5]; 7.33% in assay [6]. Further, the Percent Effect in assay [7] is 9.41%; in assay [8] it was -9.35%; in [9] it was 0%; in assay [10] it was 12.8%; in assay [11], 0.845%.
